# This is a sample that favours compounds with a hit; in the whole collection about 9% have one here.
# ALDH1A1 inh: qHTS Assay for Inhibitors of Aldehyde Dehydrogenase 1 (ALDH1A1). hit rate 7.3% among 220,000. Purified ALDH1A1, NADH fluorescence, propionaldehyde substrate. AID 1030, 2008. Potency, µM (highest dose often 75.3 µM), for the others: at the highest dose activity, negative = inhibition, most hits filed as inhibitors. Aldehyde dehydrogenase 1A1 (Homo sapiens), P00352; active = well fitted inhibition curve with a large enough effect, not every such curve was filed as active; inconclusive = small, poorly fitted or top-dose-only effect, or another doubt; inactive = no such curve, though single readings can be large or run the other way;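 note: plate controls were no enzyme wells and a reference inhibitor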
# Target sequence (P00352 whole entry, looked up): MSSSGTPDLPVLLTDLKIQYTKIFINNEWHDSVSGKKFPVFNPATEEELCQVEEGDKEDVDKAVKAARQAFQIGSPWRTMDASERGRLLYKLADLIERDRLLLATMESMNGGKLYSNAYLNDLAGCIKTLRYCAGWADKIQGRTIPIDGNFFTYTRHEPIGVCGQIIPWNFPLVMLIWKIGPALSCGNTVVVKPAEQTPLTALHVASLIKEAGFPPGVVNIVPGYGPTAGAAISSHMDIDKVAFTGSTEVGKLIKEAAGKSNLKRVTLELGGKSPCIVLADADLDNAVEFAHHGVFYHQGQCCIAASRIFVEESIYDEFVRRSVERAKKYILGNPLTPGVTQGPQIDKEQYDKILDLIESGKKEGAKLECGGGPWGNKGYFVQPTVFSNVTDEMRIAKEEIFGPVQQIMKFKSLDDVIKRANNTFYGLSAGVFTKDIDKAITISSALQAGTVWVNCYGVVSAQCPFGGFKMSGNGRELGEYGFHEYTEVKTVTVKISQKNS
# LMNA splice mod: qHTS Assay for Modulators of Lamin A Splicing; HeLa LMNA splicing GFP/RFP minigene ratio, 48 h; Potency, µM (top dose mostly 46.1 µM), inactives show at the highest dose ratio change, negative = inhibition, usual class: inhibitors; hit rate 0.01% among 200,000; AID 1487, 2009; active = well fitted inhibition curve with a large enough effect in the signal ratio, with a control signal flat, not every such curve was filed as active; inconclusive = small, poorly fitted or top-dose-only effect, or effect the other way, or a change in a side signal; the % refers to the signal ratio; note: % is set by controls: 0 for no effect and ±100 for the full control effect
#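 Read-out is the ratio of GFP to DsRed2 object intensity, acquired by 488 nm laser-scanning cytometry on HeLa lamin A-EGFP minigene reporter cells. Compound incubation 48 hrs at 37 °C in Opti-MEM with 2% FBS; DMSO 0.5% final.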
# KinaseGlo FLuc: Counterscreen for Luciferase (Kinase-Glo TM) Inhibition. Luciferin 4-monooxygenase (Photuris pensylvanica), Q27757. Kinase-Glo luciferase, ATP luminescence, 8 min. Potency, µM (highest dose often 38.3 µM), for inactives: top-dose activity change, negative = inhibition, most hits filed as inhibitors. hit rate 0.28% among 200,000; note: % is set by controls: 0 for no effect and ±100 for the full control effect; nearly all actives have a fitted effect of over 60% in size
#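 Luminescence was the read-out, taken after 8-minute incubation at ambient temperature. Luciferase turned over luciferin with 10 uM ATP in imidazole pH 7.2 buffer containing KCl, MgCl2, Tween 20 and BSA.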
# HTT cytoprotect: qHTS Multiplex Assay to Identify Dual Action Probes in a Cell Model of Huntington: Cytoprotection (ATP); Potency, µM (highest dose often 56.4 µM), without a hit: cytoprotection (ATP increase), actives largely listed as activators; AID 1471, 2008; hit rate 0.14% among 230,000; PC12 HTT-Q103 induced, cytoprotection, ATP luminescence, 40 h; note: % of control where 0% means no effect; nearly all actives have a fitted effect of over 45% in size
#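 Quantitative HTS on tebufenozide-induced (100 nM) PC12 cells expressing HTTQ103 exon 1–GFP; compounds tested as a concentration series; survival measured via cellular ATP.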
# HttQ103 aggreg: qHTS Multiplex Assay to Identify Dual Action Probes in a Cell Model of Huntington: Aggregate Formation (GFP); Potency, µM (highest dose often 46.1 µM), inactives show at the top dose activity change, negative = inhibition, actives largely listed as inhibitors; AID 1688, 2009; PC12 HttQ103-GFP aggregates, Acumen cytometry, 40 h; hit rate 1.1% among 220,000; note: % is set by controls: 0 for no effect and ±100 for the full control effect; nearly all actives have a fitted effect of over 60% in size
#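 Quantitative HTS on tebufenozide-induced (100 nM) PC12 cells stably expressing polyQ103 Huntingtin exon 1–GFP. Reduction of bright GFP aggregates, detected by laser scanning cytometry after lysis, identified actives across the titration.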
# HPGD inh: qHTS Assay for Inhibitors of HPGD (15-Hydroxyprostaglandin Dehydrogenase) | 15-hydroxyprostaglandin dehydrogenase [NAD(+)] (Homo sapiens), P15428 | purified HPGD, NADH fluorescence kinetic, PGE2 substrate | Potency, µM, for inactives: at the top dose activity change, negative = inhibition, usual class: inhibitors | hit rate 4.3% among 150,000 | AID 894, 2007; active = well fitted inhibition curve with a large enough effect, not every such curve was filed as active; inconclusive = small, poorly fitted or top-dose-only effect, or another doubt; inactive = no such curve, though single readings can be large or run the other way; note: % is set by controls: 0 for no effect and ±100 for the full control effect
# Target sequence (P15428 whole entry, looked up): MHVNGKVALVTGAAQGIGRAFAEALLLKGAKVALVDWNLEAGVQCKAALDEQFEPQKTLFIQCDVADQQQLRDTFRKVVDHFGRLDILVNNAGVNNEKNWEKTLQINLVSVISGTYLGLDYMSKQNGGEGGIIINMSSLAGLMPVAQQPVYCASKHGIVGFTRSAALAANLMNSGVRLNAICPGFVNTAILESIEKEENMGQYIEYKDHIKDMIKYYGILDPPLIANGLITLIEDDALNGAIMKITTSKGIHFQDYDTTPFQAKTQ
#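 20 nM HPGD preincubated 15 min at room temperature with compound in 50 mM Tris-HCl pH 8, 0.01% Tween 20. Started with 1 mM NAD+ and 30 uM prostaglandin E2; NADH fluorescence (360/450 nm) read 5 times over 30-s intervals, last minus first.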
# Active calls of the source: *; ? = inconclusive; nt = no result shown; [ ] = dose if it differs, or a comment. Unless noted, calls come from the whole dose curve; as a rule, active = well fitted curve in the direction sought with a large enough effect; inconclusive = small, poorly fitted or top-dose-only effect, or another doubt; inactive = no such curve, though single readings can be large; an effect the other way counts as inactive or inconclusive. Potency is the fitted concentration of half-maximal effect.
SMILES,ALDH1A1 inh,LMNA splice mod,KinaseGlo FLuc,HTT cytoprotect,HttQ103 aggreg,HPGD inh
NC(=O)CN1C(=O)/C(=c2\sc3nc(=O)c(Cc4ccccc4)nn3c2=O)c2ccccc21,nt,nt,nt,10%[10 µM],11%[9.22 µM],nt
Fc1ccc(NC(=S)NCCc2ccccc2)c(F)c1F,?,-11%,1%,2%,-9%,25µM*
O=S(=O)(c1ccccc1)c1nc(-c2cccs2)oc1NCC1CCCO1 (centres undefined),?,5%,-3%,-8%[0.074 µM],-10%,-22%
Cc1ccc(N(CC(=O)NCCSCc2ccco2)S(C)(=O)=O)cc1,8.9µM*,-1%,2%,-14%,25%,-9%
O=C(NNC(=O)C1CCN(S(=O)(=O)c2cccc(C(F)(F)F)c2)CC1)C1CC1,2%,?,-3%,-4%[10 µM],3%[9.22 µM],nt
NC(=O)C(Cc1ccccc1)N1C(=O)c2ccccc2C1=O (centres undefined),18%,-3%[46 µM],-2%,10%[10 µM],11%,nt
COc1ccc(Cl)cc1CSc1n[nH]c(C)n1,-5%,12%,17%,-11%,-10%,16µM*
Cc1ccccc1C1C(C#N)=C2N=C(N)c3c(sc4c3CCCCC4)N2C2=C1C(=O)CCC2 (centres undefined),2.2µM*,?,0%,-29%,28%,-11%
CC(C)(C)c1[nH]nc2c1C(c1ccc(OC(=O)c3ccco3)cc1)C(C#N)=C(N)O2 (centres undefined),4.5µM*,15%,-5%,4%,6%,-17%
Cc1cc(C(=O)O)ccc1-n1c(C)cc(C=C2C(=O)c3ccccc3C2=O)c1C,10µM*,nt,nt,1%[10 µM],11%[9.22 µM],nt
C/C(CCC(=O)OC[C@@H]1O[C@H](C#Cc2ccccc2)C=C[C@@H]1Oc1ccc(C)cc1)=N/OC[C@@H](O)COCc1ccco1,0%[13.5 µM],nt,nt,-1%[10 µM],nt,nt
CCOc1ccc(Nc2ncnc3ccc([N+](=O)[O-])cc23)cc1,?,12%[46 µM],1%,9%[10 µM],7.9µM*,nt
O=C(N/N=C/c1sc(=O)n(-c2ccccc2)c1Cl)c1ccncc1,10µM*,?,-4%,-12%[10 µM],2%,-22%
CN1CCN(C(=S)NC(=O)c2ccco2)CC1,-16%,nt,0%,27%[10 µM],6%[9.22 µM],nt
Cc1ccc(-n2cc(C(=O)c3cc(Cl)ccc3O)cc(C#N)c2=O)cc1,5%,?,0%,19%[10 µM],13µM*,-23%
Cc1cc(C)c(C#N)c(SCC(=O)N(C)C2CCCCC2)n1,18µM*,?,-1%,-5%,-4%,-26%
CCN(CC)c1ccc(/C=N/Nc2ccccc2)c(O)c1,3.5µM*,21%,-7%,-11%,16%,28µM*
CC1(C)CC(=O)C2=C(C1)OC(N)=C(C#N)C21C(=O)N(Cc2ccccc2Cl)c2ccccc21 (centres undefined),2.8µM*,10%,-2%,-6%[10 µM],28%,-2%
CC(=O)Nc1cccc(NC(=O)C(=O)NCCc2sc(-c3ccccc3)nc2C)c1,nt,1%[46 µM],nt,nt,nt,nt
O=C(Nc1ccc(O)cc1C(=O)O)c1cccc(Br)c1,11%,-2%,-1%,-17%,-16%,-18%
CCCOC(=O)c1ccc(NS(=O)(=O)c2cccs2)cc1,?,?,-1%,1%,0%,18µM*
COC(=O)c1cc2c(-c3ccccc3)c(C)c3ccccn3c-2c1C(=O)OC,20µM*,?,1%,-6%,8%,-13%
COC(=O)NC1(C(F)(F)F)C(=O)Nc2c1c(=O)n(C)c(=O)n2C (centres undefined),9%,?,-2%,4%[10 µM],6%,nt
CCN(CC(=O)Nc1ccc2c(c1)OCCO2)Cc1cc(=O)oc2c(C)c(C)ccc12,16µM*,6%,-4%,-9%[10 µM],0%,-17%
COc1cc(C(=O)NCC(=O)OCn2nnc3ccccc3c2=O)cc(OC)c1OC,1%,-7%[46 µM],-1%,-15%,-9%,nt
SMILES,ALDH1A1 inh,LMNA splice mod,KinaseGlo FLuc,HTT cytoprotect,HttQ103 aggreg,HPGD inh
CC(C)CNC(=O)CC(=O)N/N=C/c1cccs1,1%,-3%,1%,nt,-5%,-8%
CCn1cnc2c(cnn2-c2ccccc2)c1=O,-12%,?,-5%,-12%,-17%,-18%
CCC1=C2CC[C@H]3C(=O)N(CC)C(=O)[C@H]3[C@H]2[C@@]2(C)C(=O)N(CC(=O)OC)C(=O)N2C1=O,18µM*,nt,-17%,-7%,nt,-12%
CC1C(=O)C(C)C(c2ccc([N+](=O)[O-])cc2)NC1c1ccc([N+](=O)[O-])cc1 (centres undefined),-3%,?,1%,19%[10 µM],18%[9.22 µM],nt
Cc1ccc(C)c(N(CC(=O)Nc2ccccc2C(=O)NCc2ccco2)S(=O)(=O)c2ccccc2)c1,?,-7%,0%,7%[10 µM],29%,?
c1cncc(-c2nc(N3CCOCC3)c3ccccc3n2)c1,?,-18%,17%,-7%,0.89µM*,-30%
C[C@H](NC(=O)OC(C)(C)C)C(=O)N/N=C/C1=Cc2ccccc2OC1,nt,nt,nt,-3%[10 µM],-5%[9.22 µM],nt
CCOC(=O)c1c(N)nn(C(=O)c2ccccc2F)c1-c1ccc(OC)cc1,?,?,1%,-23%,-5%,nt
O=C(CN1CCCC1)N1CCCC(c2ccc(F)cc2)c2ccc(F)cc21 (centres undefined),-3%,?,-6%,nt,-9%,5%
COc1ccc(CC(=O)Nc2ccc(-c3nnc(-c4ccccc4)o3)cc2)cc1OC,3.5µM*,2%,-2%,18%[10 µM],2%,?
Cc1ccccc1NC(=O)C(=Cc1ccc(C(=O)O)cc1)C(=O)Nc1ccccc1C,6%,?,4%,40%[10 µM],6.3µM*,nt
Cn1c(=O)c2c(nc(SCCN3CCOCC3)n2Cc2ccccc2)n(C)c1=O,-8%,-2%,6%,9%[1.9 µM],-14%,-4%
Cc1onc(-c2ccccc2Cl)c1C(=O)NC(=S)NCCc1ccccc1,1%,9%,0%,20%[0.074 µM],3%,-8%
O=C(NCCn1cccc1)c1cccc2ccccc12,-4%,13%,-3%,-19%[0.074 µM],28%,32µM*
CCOC(=O)C1=C(CSc2nc(CC)c(C)cc2C#N)OC(N)=C(C#N)C1c1ccc(OC)cc1 (centres undefined),?,-8%,1%,13%[10 µM],12%,?

# Source: PubChem
